Laboratory results as given in PubChem BioAssay (NCI).
This is part of a sample that, as a whole, favours compounds with a hit. Of some 83,000 tested, about 20% had one in any assay.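 Percent growth is the endpoint: 0 to 100 indicates growth inhibition (40 means 60% inhibition), 0 means no net growth, and negative values indicate cell death.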 Unmarked numbers belong to inactive results. Activity calls are given as the source filed them. The calls were made as follows: active = growth percent below 10; inactive = the rest.

Columns and labels:
Assay in all cases: NCI-60 one-dose screen, 48 h (100 = growth as untreated, 0 = no growth, -100 = all killed)
[1] = test system: SR leukemia; settings: 10 µM unless noted
[2] = test system: RPMI-8226 leukemia; settings: 10 µM unless noted
[3] = test system: OVCAR-8 ovarian; settings: 10 µM unless noted
[4] = test system: OVCAR-5 ovarian; settings: 10 µM unless noted
[5] = test system: OVCAR-4 ovarian; settings: 10 µM unless noted
[6] = test system: SK-OV-3 ovarian; settings: 10 µM unless noted
[7] = test system: IGROV1 ovarian; settings: 10 µM unless noted
[8] = test system: OVCAR-3 ovarian; settings: 10 µM unless noted
[9] = test system: HS 578T breast; settings: 10 µM
[10] = test system: NCI/ADR-RES ovarian; settings: 10 µM unless noted
[11] = test system: T-47D breast; settings: 10 µM unless noted
[12] = test system: BT-549 breast; settings: 10 µM unless noted
[13] = test system: MDA-MB-435 melanoma; settings: 10 µM unless noted
[14] = test system: SW-620 colon; settings: 10 µM unless noted
[15] = test system: MCF7 breast; settings: 10 µM unless noted
[16] = test system: HCT-116 colon; settings: 10 µM unless noted
[17] = test system: HCC-2998 colon; settings: 10 µM
[18] = test system: KM12 colon; settings: 10 µM unless noted

SMILES | growth [1] | growth [2] | growth [3] | growth [4] | growth [5] | growth [6] | growth [7] | growth [8] | growth [9] | growth [10] | growth [11] | growth [12] | growth [13] | growth [14] | growth [15] | growth [16] | growth [17] | growth [18]
CCN1CCN(Cc2ccc(NC(=O)Nc3nc(-c4cc(OC)c(OC)c(OC)c4)cs3)cc2C(F)(F)F)CC1 | -32.6% (active) | -26% (active) | 14.1% | 71.3% | 14.1% | 36.1% | 49.5% | 22.8% | 40% | -6.84% (active) | -23.9% (active) | 45.3% | -51.4% (active) | 3.34% (active) | -15.2% (active) | -58% (active) | -36.6% (active) | -56.8% (active)
Cc1ccc(N=C2CSc3nnc(-c4csc5c4CCCC5)n3N2)cc1 | 32.2% | 24.7% | 35.1% | 54.4% | 62.1% | 27.6% | 53.3% | -21.4% (active) | 38.8% | 1.16% (active) | 48.2% | 31.3% | -25.1% (active) | 29.9% | 21.4% | 13.9% | 30.3% | 24%
CO/C=C/C(=O)c1cc2cnc3c(=N)cc(NC(=O)C(C)C)c([nH]1)c23 | -24% (active) | -38.1% (active) | 0.655% (active) | -16.3% (active) | -10.7% (active) | -25.7% (active) | -40% (active) | -45.1% (active) | -6.02% (active) | -9.63% (active) | -53.1% (active) | -58.9% (active) | -27.5% (active) | -47.8% (active) | 1.14% (active) | -55.4% (active) | -21% (active) | -23.9% (active)
Fc1ccc(NCc2cn(-c3ccccc3)nc2-c2ccc(OCc3ccccc3)cc2)cc1Cl | 96.1% | 98% | 105% | 86.6% | 97.5% | 82.3% | 96.9% | 97.3% | 104% | 95.4% | 79.8% | 89.6% | 102% | 108% | 94.1% | 76.8% | 102% | 98%
COc1cc(NCCN(CC(C)C)CC(C)C)c2ncc(C)cc2c1 | 76.3% | 62.6% | 68.7% | 111% | 34.6% | 88.8% | 76.5% | 1.71% (active) | 100% | 76.5% | 20.3% | 88.7% | -76.4% (active) | 68.1% | 2.66% (active) | 31.8% | 85.6% | 68.6%
Cc1cc(C)n(CC(=O)Nc2ccc(-c3nc4ccccc4s3)cc2)n1 | 99.4% | 97.2% | 99.7% | 105% | 97.8% | 114% | 97.4% | 101% | 113% | 103% | 93.3% | 115% | 107% | 113% | 26.6% | 107% | 92.9% | 100%
CCc1nc2ccc(Cc3ccc(C(=O)NO)cc3)cc2c(=O)n1CCc1ccccc1 | 2.05% (active) | 6.11% (active) | -31% (active) | 1.71% (active) | -7.64% (active) | -26.9% (active) | -56.7% (active) | -37.1% (active) | 14.9% | -17.3% (active) | -7.19% (active) | -31.2% (active) | -73.7% (active) | -27.2% (active) | 4.69% (active) | -55% (active) | -74.8% (active) | -58.9% (active)
CC(N)C(Cc1ccccc1)c1ccc(Cl)cc1 (stereo unspecified) | 67.9% | 94.5% | 96.1% | 80.8% | 85.8% | 72.5% | 94.8% | 102% | 86.2% | 95.7% | 75.5% | 88.4% | 94.1% | 88.9% | 90.3% | 78.8% | 84.5% | 98.9%
CC1(C=O)NC(=O)NC1=O (stereo unspecified) | 96.6% | 109% | 94.9% | 101% | 110% | 81.9% | 111% | 115% | 104% | 107% | 95.2% | 91.4% | 111% | 101% | 95.6% | 90.5% | 94.7% | 108%
CCc1nc2cc(F)c(/C=C/C(=O)NO)cc2c(=O)n1CCc1ccccc1 | 15.1% | 11% | 11.6% | 23.6% | 15.4% | 1.17% (active) | 32.2% | 7.99% (active) | 43.3% | 2.43% (active) | 2.26% (active) | 28.8% | 23.8% | 9.97% (active) | 12.3% | 5.01% (active) | 37.3% | 25.6%
COc1cnc2c(c1)C(=O)c1c-2n(CCCN2CCOCC2)c(=O)c2cc(Cl)ccc12 | 7.63% (active) | 9.78% (active) | 32.8% | 69.1% | 41.6% | 10.7% | 43.2% | 25.8% | 79.2% | 19.2% | 10% | 43.6% | 47.5% | 21.3% | 10.4% | 8.51% (active) | 53.6% | 32.7%
Nc1c2c(c(O)c3c1=C(CO)C=N3)=NCCS2=O (stereo unspecified) | 3.82% (active) | 20.7% | -18.8% (active) | -61.6% (active) | -96.7% (active) | 77% | -15.2% (active) | -51.5% (active) | 1.72% (active) | 0.866% (active) | -42.6% (active) | -74.4% (active) | -82.7% (active) | -18% (active) | -50.6% (active) | -49.3% (active) | -87.8% (active) | -27.7% (active)
Cc1cc2c(-c3nc4ccccn4c3N)c(O)c(O)cc2c(O)c1-c1c(C)cc2c(-c3nc4ccccn4c3N)c(O)c(O)cc2c1O | 26.9% | 9.18% (active) | 19.9% | 36.7% | 33.7% | -10.4% (active) | 28.9% | 26.5% | 37.6% | 26.4% | 14.6% | 21.2% | 13.4% | 22.7% | 10.7% | 9.9% (active) | 30.7% | 22.1%
CCNC(=O)Nc1nc2ccc(Oc3ccnc(C(=O)NC)c3)cc2s1 | 30.4% | 85% | 91.6% | 92.9% | 83% | 88.1% | 90% | 83.1% | 87.3% | 73.3% | 62.6% | 90.6% | 3.1% (active) | 45.8% | 36.9% | 56% | 71.9% | 33.4%
C=CCC(=O)N[C@H](/C=C/C(=O)O)Cc1ccc(-c2cc(Cl)cc(Cl)c2)cc1 | 82% | 96.6% | 92.7% | 92% | 98.6% | 87.3% | 114% | 108% | 97% | 107% | 81% | 92% | 103% | 104% | 92.7% | 82.5% | 101% | 98.5%
COc1cnc2c(c1)C(=O)c1c-2n(CCCN2CCC(O)CC2)c(=O)c2cc(Cl)ccc12 | -16.9% (active) | 8.25% (active) | 46.1% | 101% | 70% | 27.8% | 55.6% | 80.9% | 86.7% | 28.3% | 42.8% | 46.9% | 76.1% | -32.1% (active) | 0.872% (active) | -60% (active) | 51.5% | 45%
Cc1cc(N(CCNc2ccnc3cc(Cl)ccc23)Cc2cccs2)nc(Cl)n1 | -22.9% (active) | -23.2% (active) | 11.5% | 12.8% | -51.3% (active) | -48.8% (active) | -1.29% (active) | -77.4% (active) | -5.93% (active) | -2.82% (active) | -34.3% (active) | -55.4% (active) | -1.48% (active) | 2.77% (active) | 5.64% (active) | -85% (active) | -14.3% (active) | 34%
